These results are taken from PubChem BioAssay (NCATS).

Results filed as inconclusive are left out. Entries that show only a call come without a potency. The source made the active and inactive calls. The call rests on the fitted dose curve; in most records, active means well fitted inhibition curve with a large enough effect; inconclusive means small, poorly fitted or top-dose-only effect; inactive means flat fitted curve, though single readings scatter.
Potency means the concentration at half of the fitted maximal effect.

For this experiment, the system named is HaCat. The experiment in a line: Cytotoxic Profiling of Annotated Libraries Using Quantitative High-Throughput Screening (AID 1296008). Further: nearly all actives have a fitted effect of over 60% in size. The conditions noted are these: Five cell lines viability, CellTiter-Glo ATP luminescence, 48-72 h; max response: active compounds read low. In a few lines: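 Compounds were pin-transferred onto cells and incubated 48 or 72 hr at 37 degree Celsius, 95% humidity. CellTiter-Glo was added, plates sat 10 min at room temperature, then ATP-coupled luminescence was imaged as the viability read-out.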
For orientation: Cellular ATP, detected with luciferase, serves as a proxy for viable cell number.
As for `Nc1cc(C(F)(F)F)ccc1S`, the compound was classed as inactive.
For the compound `NS(=O)(=O)c1ccc(N2CCCCS2(=O)=O)cc1`, the compound was called inactive.
Turning to `COc1cc2c(cc1OC)C(=O)CC2`, the call was inactive.
As to `Cc1ccc(C(C)OC(=O)C2(C)CCC(C(=O)O)C2(C)C)cc1` (stereo not drawn), the compound was called inactive.
Still for that read-out and setting: then `Cc1cc(O)c(C)c(C)c1O`, with “inactive”.
Same read-out and setting: then `COCCOCC(OC)OC`, with “inactive”; and `CC(C)NC(=O)c1ccc(C=O)cc1`, with “inactive”.
Take `O=C1CCCc2c(O)cccc21`: the result was inactive.
The same measure, in the same setting: then `CC(CC(C#N)(c1ccccc1)C(C)C)N(C)C` (stereo not drawn), with “inactive”.
For `Nc1ccc2cc3ccc(N)cc3nc2c1`, the Potency was 3.76 µM (active).
For `CCC1=C[C@@H]2CN(C1)Cc1c([nH]c3ccccc13)[C@@](C(=O)OC)(c1cc3c(cc1OC)N(C)[C@H]1[C@@](O)(C(=O)OC)[C@H](OC(C)=O)[C@]4(CC)C=CCN5CC[C@]31[C@@H]54)C2`, the compound was called inactive.
With `COC(=O)CCCCC(CCSS/C(CCO)=C(\C)N(C=O)Cc1cnc(C)nc1N)SC(C)=O` (stereo not drawn), the result was inactive.
Still for that read-out and setting: then `Oc1ccccc1-c1nnco1`, with “inactive”.
On to `CO[C@@]1(NC(=O)CSC[C@@H](N)C(=O)O)C(=O)N2C(C(=O)O)=C(CSc3nnnn3C)CS[C@@H]21`, for which the compound was classed as inactive.
Same read-out and setting: then `CCOC(=O)NNc1nncc2ccccc12`, with “inactive”.
On to `Cc1oc(-c2ccccc2)nc1CCC(=O)c1ccc(CC2SC(=O)NC2=O)cc1` (stereo not drawn), for which the outcome was inactive.
Take `CCCCN(CCN(CCCC)C(=O)N1CCOCC1)C(=O)N1CCOCC1`: the compound was called inactive.
Same read-out and setting: then `CCC(=O)O[C@]1(C(=O)COC)[C@@H](C)C[C@H]2[C@@H]3CCC4=CC(=O)C=C[C@]4(C)C3(F)[C@@H](O)C[C@@]21C` (stereo partly drawn), with “inactive”.
